# From PubChem
# Most compounds without a hit are left out; they make up all but 2.3% or so of the library.
# MCL1-BIM inh – inhibitors of MCL1 binding to BIM-BH3, primary screen, biochemical, fluorescence polarization; Induced myeloid leukemia cell differentiation protein Mcl-1 (Homo sapiens), Q07820; GST-MCL1 / FITC-Bim-BH3 fluorescence polarization; actives 0.68% (n = 320,000); inhibition, % at 10.9 µM;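 active means inhibition above the mean inhibition of all tested compounds plus 3 SD, set per campaign, cut at about 40% in these data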;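 further: 0% = DMSO wells and 100% = unlabeled Bim-BH3 peptide control; higher means more loss of mP so more displacement of Bim peptide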
# Target sequence (Q07820 whole entry, looked up): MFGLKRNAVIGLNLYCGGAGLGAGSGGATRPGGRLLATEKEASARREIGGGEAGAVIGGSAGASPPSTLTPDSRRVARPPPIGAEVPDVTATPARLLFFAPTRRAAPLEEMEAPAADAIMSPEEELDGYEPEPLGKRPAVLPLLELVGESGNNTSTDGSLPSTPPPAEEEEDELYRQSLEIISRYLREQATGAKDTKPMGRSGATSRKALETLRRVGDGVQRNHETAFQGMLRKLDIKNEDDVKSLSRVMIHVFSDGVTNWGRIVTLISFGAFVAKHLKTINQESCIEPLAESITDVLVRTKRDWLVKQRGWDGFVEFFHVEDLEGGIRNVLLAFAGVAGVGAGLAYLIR
# Mcl1 Noxa PPI – Mcl-1/Noxa binding inhibitors, primary screen, biochemical, TR-FRET, 1536-well | TR-FRET Mcl-1/Noxa peptide binding, 2 h | inhibition, % at 21.7 µM | Induced myeloid leukemia cell differentiation protein Mcl-1 (Homo sapiens), Q07820 | actives 1.5% (n = 220,000);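 active means compounds that cut the protein-peptide binding signal by more than 50% relative to plate controls in a single-dose test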;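 further: His-tagged Mcl-1 with rhodamine Noxa BH3 peptide and terbium anti-His antibody; 0% = Mcl-1 plus Noxa peptide wells and 100% = peptide-only wells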
# GLD-1 TGE inh – GLD-1/TGE RNA complex disruptors, primary screen, biochemical, fluorescence polarization; Female germline-specific tumor suppressor gld-1 (Caenorhabditis elegans), Q17339; purified GLD-1 + fluorescein TGE RNA; inhibition, % at 5.96 µM; actives 0.44% (n = 320,000);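 active means percent inhibition above a per-plate cutoff, the plate mean of test compounds plus 3 SD, cut at about 30% in these data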;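 further: 0% = DMSO wells with GLD-1 and probe and 100% = wells lacking GLD-1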
# BCLXL inh – inhibitors of human Bcl-xL, primary screen, biochemical, fluorescence polarization, HTS | GST-Bcl-xL / FITC-Bim BH3 peptide fluorescence polarization | inhibition, % at 10.9 µM | actives 0.7% (n = 320,000);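 active means inhibition above the mean of all tested compounds plus 3 SD, cutoff set per campaign, cut at about 30% in these data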;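 further: 0% = DMSO wells and 100% = unlabeled Bim-BH3 peptide competitor; inhibitors lower millipolarization by displacing the labeled peptide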
# Mcl-1 Bim block – inhibitors of Bim peptide binding to Mcl-1, primary screen, biochemical, bead-based flow cytometry, multiplex. inhibition, % at 10 µM. actives 0.1% (n = 190,000). AID 1009, 2008. Bim peptide-Mcl-1 binding; in the data active means inhibition above about 40%;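 further: 0% = no compound tracer wells and 100% = peptide blocker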
# Mcl1-Bid inh – Mcl-1/Bid binding inhibitors, primary screen, biochemical, TR-FRET, 1536-well | Induced myeloid leukemia cell differentiation protein Mcl-1 (Homo sapiens), Q07820 | TR-FRET Mcl-1/Bid-Dy647 peptide binding | inhibition, % at 21.7 µM | actives 0.97% (n = 220,000);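 active means compounds that cut the binding signal by more than half at the single screening dose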;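 further: His-tagged Mcl-1 with europium anti-His antibody binding Bid BH3 peptide; 0% = Mcl-1 plus peptide wells and 100% = peptide-only wells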
# Bcl-xL conf – Bcl-xL inhibitors blocking Bim BH3 binding, confirmation, counter-screen for MCL1 inhibitor project, biochemical, fluorescence polarization. shares compounds with MCL1-BIM inh. GST-Bcl-xL / FITC-Bim BH3 peptide FP binding. inhibition, % at 10.9 µM. actives 54% (n = 1,700). AID 2166, 2009;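 active means inhibition above a cutoff equal to the mean inhibition of all tested compounds plus 3 SD, cut at about 30% in these data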;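 further: 0% = DMSO wells and 100% = unlabeled Bim BH3 control peptide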
# MCL1 BIM confirm – inhibitors of MCL1 binding to BIM-BH3, confirmation, biochemical, fluorescence polarization, triplicate; shares compounds with MCL1-BIM inh; actives 61% (n = 1,700); AID 2168, 2009; inhibition, % at 10.9 µM; GST-MCL1 / FITC-Bim-BH3 fluorescence polarization;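 active means inhibition above the average of all tested compounds plus 3 SD, cut at about 40% in these data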;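 further: 0% = DMSO wells and 100% = unlabeled Bim-BH3 control peptide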
# * hit, by the source's call; . = no result shown; + = active, no number.
SMILES,MCL1-BIM inh,Mcl1 Noxa PPI,GLD-1 TGE inh,BCLXL inh,Mcl-1 Bim block,Mcl1-Bid inh,Bcl-xL conf,MCL1 BIM confirm
CCn1cc(C(=O)Nc2cccc(C(=O)OC)c2)c(=O)c2ccc(C)nc21,2.2,.,-2.5,-2.0,.,.,.,.
COc1ccc(OC)c(CNS(=O)(=O)c2cn(C)cn2)c1,-6.8,.,4.2,-7.6,.,.,.,.
Brc1ccc(-c2cn3nc4c(nc3n2)CCCC4)cc1,79.5*,10.8,42.1*,74.8*,-1.0,5.6,44.9*,44.5*
CCCCC1=CC2=C(c3ccco3)C(=O)C(C)(OC(=O)c3ccc(OC)cc3)C(=O)C2=CN1CC1CC1 (configuration not stated),12.5,21.8,14.3,18.2,.,-136.8,.,.
COc1ccc(C2OC34CCCCC3C(C#N)(C#N)C2(C#N)C(=N)O4)cc1 (configuration not stated),155.2*,-1.7,101.1*,135.1*,-6.0,-51.5,104.8*,134.9*
CN(CC(=O)Nc1ccc(N2CCOCC2)cc1)CC(=O)Nc1ccc(N2CCOCC2)cc1,-8.6,-15.9,-4.2,4.2,.,-101.9,.,.
COC(=O)CN(c1ccccc1C)S(C)(=O)=O,82.6*,-4.4,-3.4,1.6,2.0,-14.8,12.9,9.4
O=C(c1cccs1)N1CCN(C23CC4CC(CC(C4)C2)C3)CC1,-0.9,.,7.1,4.4,.,.,.,.
CCOC(=O)c1c(/N=C/c2cccc([N+](=O)[O-])c2O)sc(C)c1C,55.0*,27.1,21.4,44.7*,-1.0,-15.8,16.5,22.3
O=C(O)C1Cc2c([nH]c3ccccc23)C(c2ccc3c(c2)OCO3)N1 (configuration not stated),58.9*,8.4,14.4,52.1*,0.0,-32.1,11.7,9.1
CC(=O)OCCCNc1cc(SCc2ccco2)c2nonc2c1[N+](=O)[O-],44.5*,41.3,-0.6,22.1,0.0,-33.5,28.7,45.8*
COc1ccc(-n2c(C)ccc2-c2ccccc2)cn1,127.9*,.,89.0*,106.6*,.,.,88.8*,108.3*
COC(=O)COc1ccc(S(=O)(=O)NCc2ccccn2)cc1,0.2,.,-3.2,-12.3,.,.,.,.
CCOc1ccc(CNC(=S)N/N=C/c2cccnc2)cc1,5.0,14.0,2.0,-0.7,-3.0,-31.4,.,.
Cc1nn(-c2ccccc2)c(Cl)c1/C=N/Nc1ccc(S(=O)(=O)Nc2ccccc2C(=O)O)cc1[N+](=O)[O-],53.8*,105.3*,7.7,23.3,-3.0,100.4*,19.9,27.4
CC(C)N(C(=O)Nc1ccc2nsnc2c1)C(C)C,66.3*,0.7,28.1,52.0*,1.0,-57.8,28.4,24.3
CCCC(=O)OCCNc1cc(SCc2ccco2)c2nonc2c1[N+](=O)[O-],42.8*,31.9,5.2,22.6,2.0,-30.6,7.2,11.3
O=C1c2cccc3cccc(c23)C(=O)N1c1ccc(O)cc1,5.1,.,-5.2,3.7,.,.,.,.
O=C(O)c1cccc(N/N=C/c2ccc(OC(F)(F)F)cc2)c1,-16.0,.,-5.2,4.6,.,.,.,.
